Results taken from PubChem BioAssay AID720576 (National Center for Advancing Translational Sciences (NCATS), 2013).
This is one part of the list. Records with an inconclusive call do not appear. Values without a mark were called inactive. Active and inactive are the calls of the source. The call rests on the fitted dose curve; in most records, active means well fitted inhibition curve with a large enough effect; inconclusive means small, poorly fitted or top-dose-only effect; inactive means no such curve, though single readings can be large or run the other way.

assay: qHTS Assay for Inhibitors of Hepatitis C Virus (HCV): Cytotoxicity Counterscreen for Cherry-picked Compounds; settings: HCV host cell line cytotoxicity counterscreen; series mostly up to 41.8 µM; activity change, negative = cytotoxicity: at the top concentration
From the text: Hepatitis C virus (HCV) infects about 200 million people in the world. Many infected people progress to chronic liver disease including cirrhosis with a risk of developing liver cancer. To date, there is no effective vaccine for hepatitis C. Current therapy based on interferon is only effective in about half of the patients and is associated with significant adverse effects. The fraction of people with HCV who can complete a successful treatment is estimated to be no more than 10 percent. Recent development of direct-acting antivirals against HCV, such as protease and polymerase inhibitors, is promising but still requires combination with peginterferon and ribavirin for maximal efficacy. In addition, these agents are associated with high rate of resistance and many have significant side effects. Due to the lack of a culture system for infectious HCV, the search for new HCV drugs has been greatly hampered. […] High-throughput screening (HTS) with an infectious HCV system would cover the complete spectrum of potentially druggable targets in all stages of HCV lifecycle, and would have more biological relevance than other cell-based assays. Moreover, targeting several key processes in the viral life cycle may not only increase antiviral efficacy; more importantly, it may also reduce the capacity of the virus to develop resistance to the compound.
The goal of this project is to identify novel HCV inhibitors as new therapies for hepatitis C, using a highly sensitive and specific assay platform based on a HCV infectious cell culture system established in the laboratory and adapted for high-throughput HCV drug screen. The primary assay was used to screen the MLPCN compound library and potential inhibitors were cherry picked for confirmation and further characterization. To evaluate the cytotoxic effect of the selected compounds, a secondary cell based counterscreen using the Promega CellTiter Glo reagent and Huh cell line was developed. The data herein is the result of the Cytotoxicity counterscreen against the cherry picked compounds. No significant activity is the desired outcome for this assay.
NIH Chemical Genomics Center [NCGC]
NIH Molecular Libraries Probe Centers Network [MLPCN]
Assay Submitter (PI): Jake Liang, NIDDK
Cells were plated in a 1536-wel tissue culture grade plates at a final concentration of 1,000 cells/well (3 uL volume). The assay plate was culture for 4 h. Then 23 nL of compounds from the library collection was added to each well and incubated for 44 h at 37C, 5% CO2. A volume of 4.5 uL CellTiterGlo reagent was to each well and the plates were incubated at room temperature for 15 min. The luminescence signal was read for 15 sec using the PerkinElmer ViewLux plate reader.
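Further: 44 h compound exposure; nearly all actives have a fitted effect of over 55% in size.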
On the % scale 0 is the no-effect control and ±100 the full control effect.

SMILES | Potency | activity change, negative = cytotoxicity
COc1ccc(C(C(=O)NC2CCCCC2)N(C(=O)CCl)c2ccccc2Cl)cc1 (stereo not drawn) | 2.5 µM (active) | –
O=S(=O)([N-]c1nc2ccccc2nc1-[n+]1ccc(Cc2ccccc2)cc1)c1ccc(Br)s1 | – | -37.7%
CC(C)(C)c1ccc(Oc2ccc(N)cc2)cc1 | – | -51.7%
CCCOc1ccc(C(=O)C(CCC(CNCC)C(=O)c2ccc(OCCC)cc2)CNCC)cc1 (stereo not drawn) | 7.91 µM (active) | –
Cc1ccc(C)c(N2CCN(C(=O)CCCCCn3c(=S)[nH]c4ccc(N5CCOCC5)cc4c3=O)CC2)c1 | 9.95 µM (active) | –
COc1ccc(NC(=O)c2sc(N3CCOCC3)nc2-c2ccccc2)c(OC)c1 | – | 13.7%
Cc1c(-c2cccc(Cl)c2)nc2ccccc2c1C(=O)OCC(=O)N(C)C1CCS(=O)(=O)C1 (stereo not drawn) | – | 8.7%
COc1ccc(OCCNC(=O)c2cc(C3CC3)nc3c2cnn3C(C)C)cc1 | – | 40.8%
N#C/C(=C1\CCCN1)c1nc(-c2ccccc2)cs1 | – | 27.9%
CCCc1nc2ccccc2c(C(=O)OCc2nnc(-c3cc(OC)c(OC)c(OC)c3)o2)c1CC | – | -38.9%
CN(C)c1nc(N)nc(CSc2nnnn2-c2cccc3ccccc23)n1 | 6.28 µM (active) | –
Cc1cc(-c2cccs2)nc(-n2cccc2)n1 | – | -10.5%
COCCCn1c(SCc2cccc(OC)c2)nc2cc(OC)c(OC)cc2c1=N | – | -6.07%
